Compound activity: PubChem, National Center for Advancing Translational Sciences (NCATS)
TRHR enhancer-1 = qHTS for Small Molecule Agonists and Allosteric Enhancers of Human TRH Receptor: Primary Screen for Enhancers | enhancement, % at 2 µM | 360,000 compounds, 0.66% hits | AID 493056, 2011 | TRHR cells, fluo-8 calcium fluorescence, EC20 TRH enhancement; in the data active = enhancement above about 30%; note: 0% is about no effect
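TRHR-expressing cells loaded with fluo-8 calcium dye were read kinetically (ex 480/em 530) during compound addition, then stimulated with an EC20 of TRH (10 nM final). Enhancement of the Gq-mediated intracellular calcium response was scored.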
MBNL1 CUG block = qHTS Assay for Inhibitors of MBNL1-poly(CUG) RNA binding; Potency, µM (doses to about 57.5 µM), inactives show at the highest dose activity change, negative = inhibition, usual class: inhibitors; AID 2675, 2010; Muscleblind-like protein 1 (Homo sapiens), Q9NR56; TR-FRET MBNL1-His/biotin-(CUG)12 binding, 665/545 ratio; 280,000 compounds, 0.036% hits; active = well fitted inhibition curve with a large enough effect in the signal ratio, with a control signal flat, not every such curve was filed as active; inconclusive = small, poorly fitted or top-dose-only effect, or effect the other way, or a change in a side signal; inactive = no such curve, though single readings can be large or run the other way; the % refers to the signal ratio; note: potency is the fitted concentration of half-maximal effect; % is set by controls: 0 for no effect and ±100 for the full control effect
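TR-FRET readout: Ex 340 nm, 665/545 nm emission ratio, normalized to buffer-only (basal) and MBNL1-(CUG)12 controls. Complex of MBNL1-His with Biotin-(CUG)12, compounds 92 nM–58 uM, incubated 60 min at room temperature.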
Epigenetic derep = Quantitative High-Throughput Screen for Regulators of Epigenetic Control; murine LDR cells, GFP reporter derepression, 30 h; Potency, µM (highest dose often 53.9 µM), without a hit: at the highest dose GFP activation, actives largely listed as activators; 280,000 compounds, 0.2% hits; AID 1865, 2009; note: potency is the fitted concentration of half-maximal effect; % of control where 0% means no effect; nearly all actives have a fitted effect of over 60% in size
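Readout is the number of GFP-expressing murine LDR cells, counted by cytometry following washing. Cells were treated with compound for 30 h at 37 C; the stably integrated CMV-GFP locus is normally silent.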
IL-2 act = qHTS of IL-2 Activators; IL-2 activation reporter assay, cell-based qHTS; stimulated with anti-CD3/CD4/CD28 beads; in transgenic mouse T cells; activation, % (series mostly up to about 46 µM); 360,000 compounds, 0.065% hits; AID 652025, 2013; in the data active = activation above about 50%; inconclusive = mostly about 30% to 49%; note: 0% is about no effect
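Readout is EGFP and DsRed signal by fluorescent plate cytometry after 18 h at 37 degrees C. Transgenic mouse T cells (750/well) received compound for 60 min before bead stimulation (anti-CD3, anti-CD4, anti-CD28); memory T cells served as non-tolerant control.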
TRHR agonist-1 = qHTS for Small Molecule Agonists and Allosteric Enhancers of Human TRH Receptor: Primary Screen for Agonists; Thyrotropin-releasing hormone receptor (Homo sapiens), P34981; TRHR cells, calcium flux fluo-8, FDSS agonist mode; activation, % at 2 µM; 360,000 compounds, 0.18% hits; in the data active = activation above about 30%; note: 0% is about no effect
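Steps: seed TRHR cells overnight; add fluo-8 no-wash Ca dye, RT 30 min–1.5 h; record 10 s baseline; pin-transfer compounds; monitor fluorescence 1 cycle/s for the agonist window. Calcium increases flag candidate agonists.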
CBFb RUNX1 block = qHTS Assay for Compounds Blocking the Interaction Between CBF-beta and RUNX1 for the Treatment of Acute Myeloid Leukemia | Runt-related transcription factor 1 (Homo sapiens) + Core-binding factor subunit beta … | AlphaScreen CBFb-His/RUNX1-biotin binding, biochemical | Potency, µM (doses to about 59.8 µM), for the others: at the highest dose activity, negative = inhibition, actives largely listed as inhibitors | 230,000 tested, under 10 active | AID 1477, 2009; note: % of control where 0% means no effect
Target sequence (Q01196 whole entry, looked up): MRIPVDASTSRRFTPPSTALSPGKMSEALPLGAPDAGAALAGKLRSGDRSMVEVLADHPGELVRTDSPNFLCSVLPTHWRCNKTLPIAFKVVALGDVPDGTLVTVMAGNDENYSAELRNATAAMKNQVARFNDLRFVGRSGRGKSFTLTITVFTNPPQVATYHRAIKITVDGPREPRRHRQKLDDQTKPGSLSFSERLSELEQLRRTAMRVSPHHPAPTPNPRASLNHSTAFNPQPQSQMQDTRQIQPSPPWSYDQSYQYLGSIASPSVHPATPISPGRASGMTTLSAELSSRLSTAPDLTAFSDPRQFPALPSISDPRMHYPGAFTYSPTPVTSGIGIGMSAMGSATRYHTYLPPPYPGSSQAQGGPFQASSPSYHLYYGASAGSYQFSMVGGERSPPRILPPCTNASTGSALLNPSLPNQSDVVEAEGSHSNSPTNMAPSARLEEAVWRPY
Target sequence (Q13951 whole entry, looked up): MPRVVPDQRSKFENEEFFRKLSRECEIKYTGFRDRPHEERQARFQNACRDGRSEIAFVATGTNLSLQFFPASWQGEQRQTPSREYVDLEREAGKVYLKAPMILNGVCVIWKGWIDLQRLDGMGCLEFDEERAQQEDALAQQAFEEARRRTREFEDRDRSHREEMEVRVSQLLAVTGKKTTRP
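Inhibition was taken as any reduction in AlphaScreen signal from the CBF-beta–RUNX1 pair (His and biotin tags, 30 nM each), measured after compound (15 min) and bead (90 min) incubations at room temperature.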
TRHR enhancer-2 = qHTS for Small Molecule Agonists and Allosteric Enhancers of Human TRH Receptor: Confirmation Screen for Enhancers; shares compounds with TRHR enhancer-1; TRH receptor cell assay, enhancer confirmation qHTS; activity change, negative = inhibition, % at 46.1 µM; 970 tested, under 10 active;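 note: compound effect scored on response to added TRH at EC20 of 10 nM; 0% is about no effect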
TRHR agonist-2 = qHTS for Small Molecule Agonists and Allosteric Enhancers of Human TRH Receptor: Confirmation Screen for Agonists. 970 compounds, 8% hits. TRHR-expressing cells, agonist activation read-out. Potency, µM (doses to about 46.1 µM), without a hit: top-dose activation, actives largely listed as activators. shares compounds with TRHR enhancer-1; note: potency is the fitted concentration of half-maximal effect; 0% is about no effect; nearly all actives have a fitted effect of over 75% in size
An asterisk follows results filed as active; ? = inconclusive; / = no result given; [ ] = another dose, or the depositor's remark. Shown are actives, neighbours in structure and some others; about 0.88% of the full set was active somewhere. Unless noted, calls come from the whole dose curve; as a rule, active = well fitted curve in the direction sought with a large enough effect; inconclusive = small, poorly fitted or top-dose-only effect, or another doubt; inactive = no such curve, though single readings can be large; an effect the other way counts as inactive or inconclusive.

SMILES	TRHR enhancer-1	MBNL1 CUG block	Epigenetic derep	IL-2 act	TRHR agonist-1	CBFb RUNX1 block	TRHR enhancer-2	TRHR agonist-2
COc1ccc2c(c1)cc(C(=O)N/N=C/c1c(O)c(C(=O)O)cc3ccccc13)n2C	-1	20%	/	2	33*	/	?	18µM*
Cc1ccc(O)c(C(=O)c2cc(C#N)c3nc4ccccc4n3c2)c1	1	/	2%	10	42*	-1%	-2	?
O=c1[nH]c(-c2ccc(O)cc2)nc2scc(-c3cccs3)c12	47*	85%	2%	1	1	17%	4	1%
CCOC(=O)C1CCN(C(c2cccc(F)c2)c2c(O)cc(C)n(Cc3ccco3)c2=O)CC1 (stereo unspecified)	1	/	-1%	/	1	/	/	/
CCOC(=O)c1cc(C)sc1NC(=O)CSC1=NCCS1	56*	-3%	/	-3	0	/	-5	6%
COc1ccc(C(C)(C)C)cc1NC(=O)c1ccc[n+]([O-])c1	53*	0%	/	1	1	/	8	1%
NS(=O)(=O)c1ccc(NC(=O)COC(=O)c2cn(-c3ccccc3)nc2-c2ccc(F)cc2)cc1	45*	24%	3%	0	1	-12%	-8	?
O=C(c1ccc2c(c1)OCO2)C1CCCN(C(=O)c2cnn(Cc3ccccc3)c2)C1 (stereo unspecified)	41*	-12%	9%	-1	-1	-6%	-7	0%
Cc1c(O)ccc2cc(S(=O)(=O)c3ccccc3)c(=O)oc12	2	35%	/	-1	37*	/	1	23µM*
C=CC[C@@H]1[C@H](O)CC[C@@]2(C)[C@H]1CC[C@@H]1[C@@H]2CC[C@]2(C)C([C@H](C)CCCC(C)C)CC[C@@H]12 (stereo partly specified)	/	/	1%	/	/	-8%	/	/
CCOc1ccc(C2=C/C(=C/c3cccnc3)C(=O)O2)cc1	-1	-1%	-1%	2	17	14%	/	/
Cc1csc(N2CCCC2=O)n1	41*	-8%	0%	1	0	-2%	5	-1%
CCOc1ccc(-c2csc3ncn(-c4ccc(OC)cc4)c(=O)c23)cc1	44*	47%	3%	0	-2	17%	-3	1%
CCOC(=O)CN1N=C(c2ccc(Cl)cc2)CCC1=O	41*	-2%	/	-4	0	/	-2	2%
Cc1ccc(NS(=O)(=O)c2cc(-c3cnc(C4CC4)o3)ccc2C)cc1Cl	2	/	0%	/	-1	/	/	/
COc1cc(NC(=O)C(OC(=O)CNC(=O)c2ccccc2)c2ccccc2)c(OC)cc1Cl (stereo unspecified)	-1	/	/	/	0	/	/	/
CC(C)(C)c1ccc(OCCCC(=O)NNC(=O)c2ccccc2O)cc1	41*	/	/	0	0	/	-4	0%
CC(=O)Nc1cccc2c1C(=O)N(c1ccccc1C)C2=O	-1	?	2%	2	0	0%	/	/
Cc1cc(C)c(Nc2nc3ccccc3n3c(C)nnc23)c(C)c1	22	/	5%	/	1	/	/	/
COc1nc(-c2ccc(C)cc2)ccc1-c1noc(-c2cccnc2)n1	2	4%	0%	-1	1	0%	/	/
O=C(N/N=C/c1cc(Cl)cc(Cl)c1O)c1ccncc1	12	/	1%	0	40*	/	?	21µM*
COc1ccc(OC)c(CN2CCC(Cc3ccccc3)CC2)c1	3	-7%	/	0	28	/	-1	-1%
COc1cc(C2c3c(oc4cc(C)c(C)cc4c3=O)C(=O)N2CCCN2CCOCC2)ccc1O (stereo unspecified)	5	/	10%	/	0	/	/	/
Cc1ccc(C(=O)CSc2nnc(C(C)C)n2C)cc1C	42*	-4%	2%	2	-1	1%	-6	-1%
COc1ccc(-c2csc(/C(C#N)=C\c3ccc(O)c([N+](=O)[O-])c3)n2)cc1OC	2	/	-1%	-5	1	?	/	/
SMILES	TRHR enhancer-1	MBNL1 CUG block	Epigenetic derep	IL-2 act	TRHR agonist-1	CBFb RUNX1 block	TRHR enhancer-2	TRHR agonist-2
CC(C)(C)NC(=O)CSc1nc2cccnc2n1C1CCCCC1	51*	-6%	/	0	-1	/	-14	-1%
Cc1cnc(C(=O)OCC(=O)c2ccc(C3CCCCC3)cc2)cn1	7	/	/	-1	-1	/	/	/
CC[n+]1c(/C=C/N(C)c2ccccc2)oc2ccc(F)cc21	2	24%	11%	-4	-1	-6%	/	/
O=C(NCC1CCCO1)c1ccc2c(=O)n(CCc3ccccc3)c(=O)[nH]c2c1 (stereo unspecified)	46*	22%	0%	-2	2	8%	0	2%
CC(C)(C)n1ncc2c(=O)n(CC(=O)N3CCCC3)cnc21	3	-3%	1%	0	1	-1%	/	/
COc1ccccc1N1C(=O)c2cccc3c(N(C)CCO)ccc(c23)C1=O	5	?	/	0	61*	/	5	21µM*
C/C(=N\NC(N)=S)C1(C)CCCCC1	-1	0%[11.5 µM]	5%	-2	0	7%	/	/
CCc1cc(C(=O)N2CCCC(CCC(=O)N3CCN(c4ccccn4)CC3)C2)no1 (stereo unspecified)	42*	-3%	7%	-1	-2	0%	1	1%
